Assay outcomes (PubChem BioAssay)
GPT2 inhibitor: Primary qHTS assay for inhibitors of Glutamate pyruvate transaminase 2 (GPT2); hit rate 0.25% among 100,000; Potency, µM (doses to about 57.7 µM), for inactives: at the highest dose activity change, negative = inhibition, actives largely listed as inhibitors; Recombinant GPT2, coupled pyruvate oxidase/HRP Amplex Red fluorescence; AID 1671188, 2021; Alanine aminotransferase 2 (Homo sapiens), Q8TD30; also: nearly all actives have a fitted effect of over 60% in size
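GPT2 10ng/uL, a-KG 250uM, L-Ala 2mM, HEPES pH7.5 + 0.0001% Tween; 30 min RT. Then Amplex mix (PO/HRP/ThPP), 30 min RT dark, fluorescence. AOA 50uM used as positive control.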
HEK cytotox: Cytotoxic Profiling in HEK 293 Cell Line of Diverse Libraries Using Quantitative High-Throughput Screening; hit rate 6.6% among 94,000; Potency, µM (top dose mostly 115 µM), inactives show at the highest dose activity change, negative = cytotoxicity, actives largely listed as inhibitors; HEK 293 viability, ATP luminescence (CellTiter-Glo), 48-72 h; also: nearly all actives have a fitted effect of over 60% in size
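HEK 293 cells seeded at 250 cells/well were exposed to compound for 48 or 72 hr at 37 degree Celsius. Viability taken as ATP content by CellTiter-Glo luminescence.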
NIH3T3 tox: Cytotoxic Profiling in NIH 3T3 Cell Line of Diverse Libraries Using Quantitative High-Throughput Screening; NIH 3T3 viability, CellTiter-Glo ATP luminescence, 48-72 h; Potency, µM (top dose mostly 96.7 µM), without a hit: at the top dose activity change, negative = cytotoxicity, usual class: inhibitors; hit rate 4.3% among 94,000; also: nearly all actives have a fitted effect of over 55% in size
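Cells were seeded at 400 per well, treated with pin-transferred compound, and kept 48 or 72 hr at 37 °C before CellTiter-Glo addition and luminescence imaging of cellular ATP.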
NPR1 antag: Natriuretic polypeptide receptor (hNpr1) antagonism - Primary qHTS | Atrial natriuretic peptide receptor 1 (Homo sapiens), P16066 | HEK293 hNpr1 GloSensor cGMP, ANP-stimulated luminescence | Potency, µM (highest dose often 46.3 µM), for the others: at the top dose activity change, negative = inhibition, hits mostly inhibitors | hit rate 1.6% among 76,000 | AID 1347048, 2019; calls by dose curve; also: nearly all actives have a fitted effect of over 60% in size
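HEK293 cells stably expressing human Npr1 and cGMP GloSensor pGS-40F, loaded 2 h with 2% GloSensor reagent, given compound 30 min at room temperature. Luminescence read before and 20 min after 0.1 nM hNppA.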
Luciferase inh: Firefly luciferase inhibition profiling of diverse chemical library using quantitative high-throughput screening; Luciferin 4-monooxygenase (Photinus pyralis), P08659; purified P. pyralis luciferase, luminescence, biochemical; Potency, µM (highest dose often 115 µM), hits mostly inhibitors; hit rate 2.5% among 76,000; AID 1347043, 2019; also: nearly all actives have a fitted effect of over 65% in size
Target sequence (P08659 whole entry, looked up): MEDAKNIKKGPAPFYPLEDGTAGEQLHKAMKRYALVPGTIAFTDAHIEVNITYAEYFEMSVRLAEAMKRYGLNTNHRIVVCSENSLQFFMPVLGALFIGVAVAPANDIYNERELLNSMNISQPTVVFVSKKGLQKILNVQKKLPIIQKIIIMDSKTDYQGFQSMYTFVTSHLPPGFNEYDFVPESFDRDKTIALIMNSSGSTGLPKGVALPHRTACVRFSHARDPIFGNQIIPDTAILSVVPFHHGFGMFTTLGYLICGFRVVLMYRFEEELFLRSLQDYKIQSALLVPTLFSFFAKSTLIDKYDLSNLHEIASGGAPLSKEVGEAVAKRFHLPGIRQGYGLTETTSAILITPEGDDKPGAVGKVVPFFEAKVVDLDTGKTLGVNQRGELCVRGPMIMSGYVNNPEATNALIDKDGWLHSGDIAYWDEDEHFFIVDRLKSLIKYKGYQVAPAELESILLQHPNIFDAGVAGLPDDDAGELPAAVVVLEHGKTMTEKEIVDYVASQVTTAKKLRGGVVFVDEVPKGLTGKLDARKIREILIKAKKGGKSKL
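Purified 10nM P. pyralis luciferase with 10uM D-luciferin and 10uM ATP in 50mM Tris acetate pH 7.5, 10mM Mg acetate, 0.01% Tween-20, 0.05% BSA. qHTS titration; luminescence read by CCD imager.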
Starred values were filed as active, the others as inactive; i = inactive; ? = inconclusive; . = no result given; [ ] = remark or other dose. Rows were chosen to be rich in hits. Some 10% of all compounds tested hit in one or more screens of this group. Unless noted, calls follow the shape of the dose curve; as a rule, active = well fitted curve in the direction sought with a large enough effect; inconclusive = small, poorly fitted or top-dose-only effect, or another doubt; inactive = no such curve, though single readings can be large; an effect the other way counts as inactive or inconclusive. % is scaled to controls: 0 for no effect and ±100 for the full control effect; potency is read from the fitted curve at half-maximal effect.

SMILES	GPT2 inhibitor	HEK cytotox	NIH3T3 tox	NPR1 antag	Luciferase inh
COc1ccc(OCC(O)CN2CCC(=O)N(CC(C)(C)C)Cc3cc4c(cc32)OCO4)cc1 (centres undefined)	.	50.1µM*	?	.	.
O=C(Nc1cccc2ccccc12)O[C@@H]1CO[C@H]2[C@@H]1OC[C@@H]2NC(=S)Nc1ccc(Cl)cc1	i	39.8µM*	?	-5.0%	i
CCC(=O)N1CCC(Oc2ncccc2C(N)=O)CC1	i	-20.1%	i	-2.0%	i
CC1(CCCCN2CCOCC2)COc2ccc(C(=O)Nc3ccc(Cl)cc3)cc2N1 (centres undefined)	-5.8%	50.1µM*	?	-11.6%	?
O=C(Nc1ccc(C(F)(F)F)cc1)N1CCCC(Cn2c(C3CC3)nc3cccnc32)C1 (centres undefined)	i	39.8µM*	31.6µM*	-18.7%	i
O=C(COc1ccccc1)N1CCC(c2n[nH]c(=O)n2Cc2ccc(F)cc2)CC1	i	?	28.2µM*	0.0%	i
COc1cccc(CN2CCOC3CCN(CCCc4ccccc4)CC3C2=O)c1 (centres undefined)	-10.6%[88.5 µM]	?	79.4µM*	-0.7%[70.6 µM]	i
COC(=O)N1CCn2c(nn(-c3ccncc3)c2=O)C1	-0.4%[88.5 µM]	-14.1%[172 µM]	-1.1%[138 µM]	9.0%[70.6 µM]	i
COCCCNC(=O)[C@@H]1Cc2cn(Cc3cc(C)on3)c3cccc(c23)[C@H](CC(C)C)N1	-1.2%	35.5µM*	?	7.6%	i
CNC(=O)c1ccc(Nc2ncc(C(F)(F)F)c(NCc3nccnc3N(C)S(C)(=O)=O)n2)cc1	-7.6%	.	.	.	.
Cc1noc(C)c1C(=O)N1CC(N(C)Cc2cccnc2)C1	3.6%	16.9%	4.1%	1.4%	i
COc1ccc(C(=O)NC2CCN(Cc3cccc(-c4ccc(SC)cc4)c3)CC2)cc1	.	2.2%	-20.0%	.	.
CCN1c2cc(C(=O)Nc3cccc(C)c3)ccc2C(=O)N2CCCCCC21 (centres undefined)	1.9%	?	?	-2.3%	i
Cc1noc(-c2ccn3c(CNC(=O)c4cc5ccccc5[nH]4)nnc3c2)n1	-2.2%	i	i	10.4%	i
Cc1cccc(CC(=O)N2CCC(Cc3nc(-c4cnccn4)no3)CC2)c1	i	9.9%	-11.5%	1.2%	i
COc1ccc(NC(=O)N2CCC3(CC2)CN(c2ccccc2)C3=O)cc1OC	?	39.8µM*	-29.8%	.	.
COc1ccccc1OCC(=O)c1ccc2c(c1)N(CCCC(=O)NCC1CC1)C(=O)CO2	i	?	-28.2%	0.7%	i
O=C(NCC1CC1)c1nc2sccn2c1-c1ccc(F)cc1	-1.5%[88.5 µM]	i	-5.6%[138 µM]	.	.
COc1ccc(C(=O)NC2CCN(c3nccc(Nc4ccccc4F)n3)CC2)cc1	-6.8%	?	-36.1%	.	.
Cc1nnc(NC(=O)NC2CCN(Cc3ccccc3)CC2)s1	?	-24.7%	?	-4.0%	i
COc1cccc(CN2CCCC(NC(=O)NCc3cccs3)C2)c1 (centres undefined)	-8.5%	-9.5%	-7.8%	-0.2%	i
O=C(c1cccc(F)c1)N1CCC(c2nc(C3CCOCC3)no2)C1 (centres undefined)	i	-1.8%	-20.6%	13.0%	i
CCN(C)C(=O)CCc1c(C)nn(-c2cccc(C)c2)c1Oc1ccccc1	-20.9%	39.8µM*	35.5µM*	-20.9%	i
Cc1ccc(OCc2nc(C3CN(C(=O)c4ccc(C)nc4)C3)no2)cc1	-14.0%	-12.0%	-14.0%	-10.2%	i
COCCNC(=O)c1nc(-c2c(C)cccc2C)c2ccccn12	-5.2%[88.5 µM]	35.5µM*	?	-0.6%[70.6 µM]	i
SMILES	GPT2 inhibitor	HEK cytotox	NIH3T3 tox	NPR1 antag	Luciferase inh
COc1ccc(C(=O)N2CCC(Cc3nc(C(C)C)no3)CC2)cc1OC	i	?	-45.3%	?	i
O=C(c1ccc(C(F)(F)F)cc1)N1CCC2(CC1)COc1ccccc1NC2=O	-9.3%	79.4µM*	?	-5.3%	i
CC(C)(C)C(=O)N1CCC(c2nn(-c3ccccc3)c(=O)[nH]2)CC1	0.6%[88.5 µM]	?	-9.6%[138 µM]	0.0%[70.6 µM]	50.1µM*
Cn1c(C(=O)NCC2CC2)nc2nc(-c3ccccc3)c(Cl)cc21	4.4%[88.5 µM]	-5.6%[172 µM]	?	.	i
COC1CCCN(c2cc(-c3cccnc3)nc3c(C)noc23)C1 (centres undefined)	-8.1%[88.5 µM]	?	35.5µM*	-3.2%[70.6 µM]	i
Cc1ccc(NC(=O)Cn2c(-c3ccc(Cl)cc3)nc(C)c(CCO)c2=O)cc1	i	31.6µM*	?	-2.5%	i
O=C(NCC1CC1)c1cccc(OC2CN(Cc3ccc(F)cc3Cl)C2)c1	1.5%	?	39.8µM*	?	i
COc1ccc(C(=O)NC[C@H]2Cn3ccnc3CO2)cc1	-7.8%[88.5 µM]	2.9%[230 µM]	-2.4%[230 µM]	-1.1%[70.6 µM]	i
COc1ccc(Nc2ccnc(N3CCCC(C(=O)NC4CC4)C3)n2)cc1 (centres undefined)	i	?	?	.	.
O=C(c1ccc(Cl)cc1)N1CCC2(CC1)CC(=O)N(c1ccccc1)c1ccccc1O2	i	?	-21.5%	.	.
